From PubChem BioAssay (NCI) come the findings set out here.

The structures appear in SMILES notation. The panel holds about 83,000 compounds, 20% with a hit somewhere; the sample as a whole holds those more often.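 Compound tested at a single concentration for 48 hours in 96-well plates; a percent growth value below 10 was scored as active.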 A number with no mark means an inactive call. The source made the active and inactive calls.

Holding throughout (experiment): NCI-60 one-dose screen, 48 h (100 = growth as untreated, 0 = no growth, -100 = all killed)
Common to all, as to settings: 10 µM unless noted

The test system of assay [1] is EKVX NSCLC.
Assay [2] has as its system SN12C renal.
Assay [3] deals with UO-31 renal.
Assay [4] concerns ACHN renal.
The subject of assay [5] is CAKI-1 renal.
Assay [6] concerns A498 renal.
For assay [7], the system named is CCRF-CEM leukemia.
In assay [8] the test system is MOLT-4 leukemia.
Assay [9] relates to TK-10 renal.
Assay [10] concerns SR leukemia.

In the case of `O=C(Nc1ccc(F)cc1F)c1cc(I)ccc1O`, the growth in assay [1] was 55.8%; in assay [2], 8.12% (active); in assay [3], 2.51% (active); in [4], 11%; in [5], -17.5% (active); in assay [6], -33.2% (active). For the same compound, the growth in [7] is 14.1%; in assay [8] it was 7.29% (active).

With `O=c1c(-c2nc3ccccc3[nH]2)cc2ccccc2n1Cc1cn(Cc2ccccc2Cl)nn1`, the growth in [1] is 74.8%; in [2] it was 12%; in assay [3], -65.7% (active); in assay [9], 31%; in assay [5], 77.4%; in [6] it was 67%. Moreover, the growth in [7] is 65.2%; in assay [8], 32.5%; in [10], 11.5%.

As to `O=C1c2cc(Cl)ccc2Oc2cc([N+](=O)[O-])ccc2N1c1ccc(F)cc1F`, the growth in assay [1] is 108%; in [2], 101%; in assay [3], 71.2%; in assay [4], 90.6%; in assay [5], 59%; in assay [6] it was 91.3%. The values for the growth in assay [7] and in [8] were 85.3% and 57.4%, respectively.

Turning to `O=C(CCN1C(=O)c2ccccc2C1=O)Nc1ccc(Cl)cc1`, the growth in [1] is 88.2%; in assay [2], 75.3%; in [3] it was 50.1%; in assay [4], 82.2%; in assay [5] it was 68.4%; in assay [6], 103%. Also, the growth in assay [7] was 43.3%; in assay [8], 42%.

`CCCCOCc1cc(CN2CCN(C)CC2)c(O)c2ncccc12`: the growth was 38.4% in assay [1]; 62% in [2]; 21.3% in [3]; 27.9% in [4]; 19.5% in assay [5]; 70.1% in [6]. The growth was 31.8% in assay [7], 60.6% in [8] and 35.9% in assay [10].

As to `CC/C(=C(\CC)c1ccc(OCC[N+](C)(C)C)cc1)c1ccc(OC)cc1`, the growth in assay [1] was 95.6%; in [2], 51.1%; in [3], 98.2%; in assay [4], 98%; in assay [5], 104%; in [6], 53%. The results for the growth in assay [7], in assay [8] and in assay [10] were 60.1%, 65% and 69.3%, respectively.

`O=C(/C=C/c1ccc(Cl)cc1)c1ccc(Nc2nc(NCCO)nc(Nc3ccc(Cl)cc3)n2)cc1`: the growth in assay [1] was 59.1%; in assay [2], 83.1%; in assay [3], 57.3%; in assay [4] it was 57.2%; in assay [5], 67.3%; in [6] it was 79.5%. Besides, the growth in assay [7] was 47.2%; in assay [8], 46.1%; in [10] it was 23.2%.

As for `CCN(CCO)CCNc1ccc(C)c2sc3cc(Cl)ccc3c(=O)c12`, the growth in assay [1] was 84.4%; in [2], 37.8%; in assay [3], 37.5%; in assay [4], 7.81% (active); in assay [5], 68%; in [6], 1.76% (active). For the same compound, the growth in assay [7] is 14.4%; in assay [8], 7.65% (active); in assay [10], -19.4% (active).

`Fc1cccc(COc2ccc(Nc3ncnc4onc(-c5ccccc5)c34)cc2)c1`: the growth is 32.9% in [1]; 22.3% in [2]; 18.6% in [3]; 49.1% in [9]; 37.5% in [5]; -22.4% (active) in assay [6]. Also, the growth was 20.1% in assay [7], 15.4% in assay [8] and 26.1% in assay [10].

`CN1C(=O)N(C)C2(c3ccccc3)n3c(s/c(=C\c4ccccc4)c3=O)=NNC12c1ccccc1` (stereo unspecified): the growth in assay [1] was 76.1%; in assay [2], 91.3%; in [3], 74.9%; in assay [9], 116%; in [5], 84.5%; in [7] it was 92.2%. For the same compound, the results for the growth in assay [8] and in assay [10] were 83% and 71.9%, respectively.

In the case of `O=C(c1nc2ccccc2[nH]1)C1[C@@H](c2cccc(O)c2)C2CC3CCCCC3N2[C@@]12C(=O)Nc1cc(Cl)ccc12` (stereo partly specified), the growth in assay [1] is 41.9%; in assay [2] it was 43.6%; in assay [3] it was 33.5%; in [4], 30.4%; in [5], 80%; in assay [6] it was 52.7%. The values for the growth in assay [7], in [8] and in [10] were 15%, 7.08% (active) and 3.72% (active), respectively.

Consider `NCCCNc1nc2ccccc2c2c(=O)c3cc(F)ccc3sc12`, for which the growth in [1] was 35.6%; in assay [2], 41.7%; in assay [3] it was 23%; in assay [9] it was -46.6% (active); in assay [5] it was 33.8%; in assay [6], 20.5%. Moreover, the values for the growth in [7], in assay [8] and in assay [10] were 0.338% (active), -35% (active) and 9.08% (active), respectively.

For `CCCCN1CCN(c2ccc3nc(-c4ccc5nc(-c6ccc(OC)c(OC)c6)[nH]c5c4)[nH]c3c2)CC1`, the growth was 38.8% in assay [1]; 7.75% (active) in [2]; 50.7% in assay [3]; 2.47% (active) in assay [4]; 2.32% (active) in [5]; 3.3% (active) in assay [7]. Besides, the figures for the growth in [8] and in assay [10] were -14.3% (active) and -6.6% (active), respectively.

On to `O=c1oc2ccc(-c3ccc(F)cc3F)cc2c(=O)n1-c1ccc(Cl)c(C(F)(F)F)c1`, for which the growth is 55.4% in [1]; 11.2% in assay [2]; 75.6% in assay [3]; 18.2% in assay [4]; -8.76% (active) in [5]; -43.5% (active) in assay [6]. Further, the growth in assay [7] was 13.2%; in assay [8], 6.67% (active).

As to `COc1cccc(/C=C/C(=O)c2c(C)nc3ccccc3c2/C=C/c2ccccc2)c1OC`, the growth was 50.8% in assay [1]; 31.1% in [2]; 48.8% in assay [3]; 31.4% in assay [4]; 39.2% in assay [5]; 58.1% in [6]. Moreover, the growth in assay [7] was 13%; in [8], 4.78% (active).

For `Cc1ccc(NCCNCC(O)CO)c2c(=O)c3ccccc3sc12` (stereo unspecified), the growth in assay [1] is 43.3%; in assay [2] it was 19.7%; in assay [3], -24% (active); in [4] it was -46.3% (active); in [5], 39.2%; in [6], 43.2%. Besides, the growth in assay [7] is 22.2%; in assay [8], 9.37% (active); in assay [10], -9.74% (active).

Regarding `Nc1ncnc(N)c1NC(=O)c1ccc(OCc2ccccc2)cc1`, the growth is 98.9% in [2]; 88.1% in assay [3]; 99.3% in assay [9]; 99.9% in [4]; 99.3% in assay [5]; 98% in assay [6]. In addition, the growth in assay [7] was 98.5%; in assay [8], 96.8%; in assay [10] it was 94%.

For `Nc1nc(Nc2cccc(F)c2)nc2ccccc12`, the growth was 34.2% in [2]; 23.7% in [3]; 29.9% in [9]; 44.8% in assay [4]; 38.3% in assay [5]; 43.9% in assay [6]. Further, the figures for the growth in assay [7] and in [8] were 26.2% and 39.5%, respectively.

Take `CCOc1ccc2c(c1)CN(Cc1ccc(Cl)cc1)CO2`: the growth in assay [2] is 67.7%; in [3], 40.5%; in [9], 20.1%; in assay [4], 33.2%; in [5], 54.2%; in assay [6], 39.5%. Besides, the growth in [7] was 78.1%; in [8], 83.2%; in assay [10], 41.5%.

Take `CCOc1cc2c(cc1OCC)C(c1cc(C)c(O)c(C)c1)NCC2` (stereo unspecified): the growth in assay [2] was 95.7%; in [3], 73.4%; in [9] it was 107%; in assay [4], 94.2%; in [5], 85.2%; in assay [6] it was 88.1%. In addition, the growth in [7] was 89.6%; in [8], 96.3%; in [10], 80.7%.

With `C[n+]1c2ccccc2nc2ccc(NCCO)cc21`, the growth in assay [2] is 85.6%; in assay [3], 45.8%; in [9], 127%; in assay [4], 83.7%; in assay [5] it was 93.4%; in [6], 75.1%. For the same compound, the growth in [7] was 64.5%; in assay [8] it was 63.8%.

As for `CN=c1ccc2nc3ccc(N)cc3sc-2c1`, the growth in [2] was 17%; in [3], 60.7%; in [9] it was 49.4%; in [4] it was 42.2%; in [5], 28.2%; in [6], 79.9%. Further, the values for the growth in assay [7], in [8] and in assay [10] were 21.5%, 1.3% (active) and 38%, respectively.

Regarding `CC(C)CCNCC(O)Cn1c2ccccc2c2ccccc21` (stereo unspecified), the growth was 19.4% in [2]; -14.4% (active) in assay [3]; 33.1% in [9]; 2.8% (active) in assay [4]; -0.189% (active) in assay [5]; 3.02% (active) in [6]. Besides, the growth in assay [7] was 13%; in [8] it was 2.44% (active).

For `COc1ccc(-c2nc(-c3ccccn3)c(-c3ccccn3)n2CC(C)C)cc1OC1CCCC1`, the growth in assay [2] is 8.15% (active); in assay [3] it was -13.8% (active); in assay [9], 28.5%; in assay [4] it was 16.8%; in [5] it was 10.5%; in assay [6], -14.3% (active). Also, the growth in assay [7] was 1.08% (active); in assay [8], -31.7% (active).

On to `CCOC(=O)c1cnc2ccc(Cl)cc2c1NCCCN(C)C`, for which the growth in assay [2] is 18.1%; in assay [3], -22.8% (active); in [9], 33.8%; in assay [4], 18.3%; in assay [5] it was -4.21% (active); in [6] it was 31%. Also, the growth in assay [7] is -4.96% (active); in assay [8] it was -5.58% (active); in assay [10], -5.95% (active).

As to `CCOC(=O)c1cc2c(n1Cc1ccccc1OC)-c1oncc1CCC2`, the growth in assay [2] was 53.3%; in assay [3], 45.2%; in [9], 59.4%; in assay [4], 53.4%; in [5], 35.8%; in assay [6] it was -2.62% (active). Besides, the growth was 8.18% (active) in assay [7], 28.4% in assay [8] and 4.65% (active) in [10].

As to `O=S(=O)(c1ccc(NC(=S)NC23CC4CC(CC(C4)C2)C3)cc1)N1CCCCC1`, the growth in assay [2] was 96.5%; in assay [3] it was 61.6%; in assay [9] it was 111%; in assay [4] it was 93.6%; in [5], 61.8%; in assay [6], 78.8%. Moreover, the values for the growth in assay [7], in assay [8] and in [10] were 13.9%, -14.7% (active) and -21.9% (active), respectively.

For the compound `CCOC(=O)c1cnc2c(C)cccc2c1Nc1ccc(C(C)=O)cc1`, the growth is 29.9% in [2]; 13.3% in [3]; 10.7% in [9]; 17.7% in assay [4]; 12% in [5]; 46.5% in [6]. The growth in assay [7] is 1.73% (active); in [8], -4.17% (active).

For `COc1cccc(C(=O)NC(c2ccc(C)cc2)c2cc(Cl)c3cccnc3c2O)c1` (stereo unspecified), the growth was 12.6% in assay [2]; -18.9% (active) in assay [3]; 27% in assay [9]; 10.6% in assay [4]; -3.64% (active) in [5]; 23.1% in assay [6]. Besides, the growth in assay [7] was 8.88% (active); in [8] it was 11.4%.

In the case of `O=C(Cc1ccccc1)NC(c1ccc(Cl)cc1)c1c(O)ccc2ccccc12` (stereo unspecified), the growth is 14.9% in [2]; -7.48% (active) in [3]; 17.1% in assay [9]; 10.1% in assay [4]; 4.37% (active) in assay [5]; 32.8% in assay [6]. Further, the values for the growth in assay [7], in assay [8] and in assay [10] were 13.4%, 9.11% (active) and 4.83% (active), respectively.

Consider `COc1ccc2sc(N(Cc3cccnc3)C(=O)c3ccc(C#N)cc3)nc2c1`, for which the growth in assay [2] was 80%; in [3] it was 75.6%; in assay [9] it was 96.6%; in [4] it was 91.2%; in assay [5], 91.9%; in assay [6] it was 89.6%. In addition, the growth in [7] is 72.1%; in [8], 57.8%; in assay [10], 66.4%.
